Assay results: PubChem BioAssay (NCI)
This is part of a sample that, as a whole, favours compounds with a hit. Of some 83,000 tested, about 20% had one in any assay.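 Cell lines were cultured in 96-well plates, exposed to a single compound concentration, and assessed for percent growth 48 hours later.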 Unmarked numbers belong to inactive results. Active and inactive are the calls of the source. How the source made its calls: active means growth percent below 10; inactive means the rest.

Key:
Test in all cases: NCI-60 one-dose screen, 48 h (100 = growth as untreated, 0 = no growth, -100 = all killed)
Details in all cases: 10 µM unless noted
[1] = test system: NCI-H23 lung
[2] = test system: NCI-H226 lung
[3] = test system: NCI-H322M lung
[4] = test system: HOP-62 NSCLC
[5] = test system: NCI-H460 lung
[6] = test system: HOP-92 NSCLC
[7] = test system: NCI-H522 lung
[8] = test system: 786-0 renal
[9] = test system: COLO 205 colon
[10] = test system: A549/ATCC NSCLC

Structure (SMILES)	growth [1]	growth [2]	growth [3]	growth [4]	growth [5]	growth [6]	growth [7]	growth [8]	growth [9]	growth [10]
CCOC(=O)[C@@H]1CSC(CC)=C(C(=O)O)N1	103%	98.2%	92.7%	89.2%	110%	-35.1% (active)	93.6%	92.2%	100%	–
C=CCOC(=O)Nc1cccn([C@H](Cc2ccccc2)C(=O)NCCC(C)C)c1=O	89.7%	82%	103%	104%	105%	87.5%	99.5%	112%	110%	–
O=C(/C=C/c1ccco1)Nc1ncc(Cc2cccc(C(F)(F)F)c2)s1	22.4%	33.2%	30.4%	1.31% (active)	-0.329% (active)	64.3%	-15% (active)	12.6%	-47.5% (active)	–
COc1c(C(=O)Nc2ccc(C)c(Br)c2)ccc2ccccc12	90.6%	103%	104%	99.8%	102%	105%	85%	96.5%	101%	87.9%
COc1ccc(NC(=O)c2sc3nc(C)c(C(=O)/C=C/c4ccccc4)cc3c2N)cc1	63%	65.6%	13.1%	60.8%	6.63% (active)	109%	41.7%	2.08% (active)	72.8%	–
Cc1ccc2c(c1)=C/C(=C\c1cc(-c3ccccc3)oc1O)C(=O)N=2	95.3%	106%	104%	101%	113%	87.4%	97.4%	91.4%	108%	–
Cc1ccc(CNc2ccc3nc(CCC4CCCCC4)[nH]c3c2)cc1	30.6%	43.2%	92.3%	73%	58.4%	0.719% (active)	9.99% (active)	52.2%	-30% (active)	–
Clc1ccc2c(NC3CCC(N4CCOCC4)CC3)ccnc2c1 (stereo not drawn)	62.2%	68.9%	101%	66.7%	81.8%	48.7%	80.8%	70.6%	81.4%	–
CCCCNC(=O)Oc1ccc(/C(=C(/C)Cc2ccc(OC)cc2)c2ccc(OCCN3CCCC3)cc2)cc1	85.9%	94.7%	81.6%	79.1%	17.7%	49%	55.5%	59.8%	-57.4% (active)	–
COC(=O)Nc1nc2ccc(S(=O)c3ccccc3)cc2[nH]1 (stereo not drawn)	64.4%	92.9%	88%	99.4%	60.3%	75.5%	65.8%	80.4%	67.5%	–
CC(=O)N1N=C(c2ccc(Nc3nc(Nc4ccccc4)nc(Nc4ccccc4)n3)cc2)CC1c1cccc([N+](=O)[O-])c1 (stereo not drawn)	94.6%	113%	96.2%	78.8%	107%	56.8%	104%	89.9%	88.1%	–
CC(=O)N1N=C(c2ccc(Nc3nc(Nc4ccccc4)nc(Nc4ccccc4)n3)cc2)CC1c1ccccc1 (stereo not drawn)	94%	86%	84.9%	77.6%	86.7%	61.5%	89.3%	86.8%	68.5%	79.3%
COc1cc2c(cc1OCCCN1CCN(CCCOc3cc4c(cc3OC)C(=O)N3CCC[C@H]3C=N4)CC1)C=CC(C)(C)O2	-58.5% (active)	-70.3% (active)	-80.7% (active)	-50.9% (active)	-94.8% (active)	-29.6% (active)	-80.5% (active)	-97.1% (active)	-76.8% (active)	–
O=C(Nc1nc2ccccc2s1)c1ccc(F)cc1	89.9%	92.7%	92.5%	106%	69.2%	78.7%	92.2%	108%	118%	–
